Reference: PubChem BioAssay (NCATS)
Several values for one entry are separate records, joined by “and”; a condition that tells them apart may be missing. Equal entries are not always repeated. Records with an inconclusive call do not appear. A number with no mark means an inactive call. Activity calls are given as the source filed them. Unless noted, calls come from the whole dose curve; as a rule, active = well fitted curve in either direction with a large enough effect (not every such curve was filed as active); inconclusive = small, poorly fitted or top-dose-only effect, or another doubt; inactive = flat fitted curve, though single readings scatter.

How the values were obtained:
[1] = AP1 Signaling Pathway (AID 357); details: ME-180 (cervical carcinoma) AP-1-bla reporter, EGF-induced, beta-lactamase ratio, 5 h;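 note: ME-180 reporter cells stimulated with EGF at its EC50 level; % is set by controls: 0 for no effect and ±100 for the full control effect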
Outline: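 Cells are seeded overnight, exposed to compound titrations and an EC50 level of EGF for 5 hours at 37 °C, then loaded with CCF4 dye for 2.5 hours. Beta-lactamase activity under the AP-1 element is read as a blue/green ratio.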

[2] = target: Cytochrome P450 1A2 (Homo sapiens) (UniProt P05177); test: p450-cyp1a2 (AID 410; calls by dose curve; note: potency is the fitted concentration of half-maximal effect;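 for activity change, negative = inhibition: -100% = full effect of reference inhibitor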); details: recombinant CYP1A2, luciferin-ME demethylation, luminescence; series mostly up to 57 µM
Chain of Cytochrome P450 1A2 (Homo sapiens) (P05177 whole entry, looked up): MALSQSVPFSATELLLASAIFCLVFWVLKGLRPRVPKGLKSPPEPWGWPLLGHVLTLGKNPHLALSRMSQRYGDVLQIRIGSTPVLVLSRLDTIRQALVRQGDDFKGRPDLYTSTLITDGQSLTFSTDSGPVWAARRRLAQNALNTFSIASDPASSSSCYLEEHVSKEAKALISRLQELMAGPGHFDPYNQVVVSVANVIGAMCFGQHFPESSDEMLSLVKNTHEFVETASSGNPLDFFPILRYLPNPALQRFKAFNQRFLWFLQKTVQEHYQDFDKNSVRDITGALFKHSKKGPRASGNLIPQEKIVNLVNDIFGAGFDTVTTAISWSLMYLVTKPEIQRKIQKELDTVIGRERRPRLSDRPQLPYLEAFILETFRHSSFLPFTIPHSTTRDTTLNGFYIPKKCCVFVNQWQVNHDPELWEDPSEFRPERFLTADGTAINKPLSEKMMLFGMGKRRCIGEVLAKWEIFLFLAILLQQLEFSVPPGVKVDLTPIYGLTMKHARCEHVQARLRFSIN
Outline: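 Read-out is luminescence from luciferin produced by CYP1A2 demethylation of Luciferin-ME (100uM, at Km). Detection reagent stopped the 60 min NADPH-dependent reaction; signals were normalized to 57 uM furafylline.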

[3] = NFAT Signaling Pathway (AID 444); details: Jurkat NFAT-bla M1, carbachol, beta-lactamase ratio, 5 h;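 note: carbachol stimulus at about its EC50 of 1 µM final; % is set by controls: 0 for no effect and ±100 for the full control effect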
Outline: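 Jurkat cells with NFAT-driven β-lactamase reporter and co-expressed M1 receptor, stimulated with carbachol (final 1 uM, ~EC50), compound titration, 5 h at 37 °C. CCF4 loaded 1 h at RT; 460/530 nm ratio gave %activity and AC50.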

[4] = Cell Viability - Hek293 (AID 427;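 active = compounds whose dose-response curve shows a full or clear partial loss of cell viability, called from curve shape rather than a numeric limit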;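 note: potency is the fitted concentration of half-maximal effect; cells exposed to compound for 40 hours at 37 °C before reading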); details: qHTS
Outline: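 HEK293 cells in complete medium were exposed to compound for 40 hr at 37 °C, then cellular ATP was read by CellTiter-Glo luminescence. Data were normalized to DMSO (basal) and 100 uM tamoxifen (100% inhibition), and AC50 came from Hill fits.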

[5] = Cell Viability - SK-N-SH (AID 435; calls by dose curve; note: potency is the fitted concentration of half-maximal effect); details: SK-N-SH neuroblastoma cell viability qHTS
Outline: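 CellTiter-Glo ATP luminescence, 20 min RT read; cells pre-plated 5 hr, compound 40 hr at 37 °C, 1500 cells/well, complete medium. Normalized DMSO = 0, 100 uM tamoxifen = 100% inhibition; Hill-fit AC50.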

[6] = Cell Viability - BJ (AID 421; calls by dose curve;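 note: potency is the fitted concentration of half-maximal effect; cells exposed to compound for 40 hours at 37 °C before readout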); details: BJ fibroblast viability, qHTS
Outline: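 Normal human BJ foreskin fibroblasts, 1500/well in complete medium, treated 40 hr at 37 °C. Cellular ATP by CellTiter-Glo luminescence; normalized to DMSO and 100 uM tamoxifen, AC50 from Hill fit.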

[7] = Cell Viability - Jurkat (AID 426;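 active = dose-dependent loss of cell ATP signal giving a full or clear fitted curve, ranked by lower potency value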; note: potency is the fitted concentration of half-maximal effect); details: qHTS
Outline: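 Cytotoxicity was scored as loss of cellular ATP, measured by luciferase-based luminescence, in Jurkat clone E6-1 cells after 40 h compound treatment; tamoxifen and doxorubicin served as positive controls.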

[8] = Cell Viability - HepG2 (AID 433; calls by dose curve;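 note: potency is the fitted concentration of half-maximal effect; potency for ATP loss meaning cytotoxicity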); details: qHTS
Outline: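 ATP luminescence (CellTiter-Glo) after 40 h compound exposure, 37 °C, HepG2, 1500 cells/well, complete medium. Normalized: DMSO = basal, 100 uM tamoxifen = 100% inhibition. AC50 via standard Hill equation.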

[9] = Cell Viability - MRC5 (AID 434; calls by dose curve;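 note: potency is the fitted concentration of half-maximal effect; potency reflects cytotoxicity seen as loss of intracellular ATP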); details: MRC5 lung fibroblast viability, qHTS
Outline: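 ATP luminescence read-out (CellTiter-Glo, 20 min RT) after 40 hr, 37 °C compound exposure of 1500 MRC5 cells/well. Data normalized to DMSO (basal) and 100 uM tamoxifen (100% inhibition); AC50 from standard Hill equation.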

CCN(CC)CCNC(=O)c1cc(S(C)(=O)=O)ccc1OC
activity change, negative = inhibition ([1]; at 17.2 µM (top of the series)): -0.734% and 2.54%
activity change, negative = inhibition ([1]; at 38 µM (top of the series)): 5.15%
Potency [2]: inactive
activity change, negative = inhibition ([3]; at 17.2 µM (top of the series)): -6.77% and -21.4%
activity change, negative = inhibition ([3]; at 38 µM (top of the series)): -5.52%

COc1ccc([C@@H]2Sc3ccccc3N(CCN(C)C)C(=O)[C@@H]2OC(C)=O)cc1
activity change, negative = inhibition ([1]; at 17.2 µM (top of the series)): 23.2%
Potency [2]: inactive

Cc1ccc(S(=O)(=O)NC(=O)NN2CCCCCC2)cc1
activity change, negative = inhibition ([1]; at 17.2 µM (top of the series)): -5.47% and 3%
activity change, negative = inhibition ([1]; at 38 µM (top of the series)): 4.52%
activity change, negative = inhibition ([3]; at 17.2 µM (top of the series)): -5.82% and -2.02%
activity change, negative = inhibition ([3]; at 38 µM (top of the series)): -9.25%

Brc1c(NC2=NCCN2)ccc2nccnc12
activity change, negative = inhibition ([1]; at 17.2 µM (top of the series)): -0.374%
activity change, negative = inhibition ([1]; at 38 µM (top of the series)): 6.19%
Potency [2]: inactive
activity change, negative = inhibition ([3]; at 17.2 µM (top of the series)): 15.8%
activity change, negative = inhibition ([3]; at 38 µM (top of the series)): 1.97%

CCCN(CCC)CCc1cccc2c1CC(=O)N2
activity change, negative = inhibition ([1]; at 38 µM (top of the series)): 3.44%
Potency [2]: inactive

Nc1nc(N)c2nc(-c3ccccc3)c(N)nc2n1
activity change, negative = inhibition ([1]; at 17.2 µM (top of the series)): 16.6% and 10.9%
activity change, negative = inhibition ([1]; at 38 µM (top of the series)): -2.44%
Potency [4]: 18 µM (active)
Potency [5]: 66.1 µM (active)

NC(=O)N1c2ccccc2C=Cc2ccccc21
activity change, negative = inhibition ([1]; at 17.2 µM (top of the series)): -5.62% and 13.4%
Potency [2]: inactive
Potency [6]: > 92 µM
Potency [7]: > 92 µM
Potency [4]: > 92 µM
Potency [8]: > 92 µM
Potency [9]: > 92 µM
Potency [5]: > 92 µM

CN1CCN(CC(=O)N2c3ccccc3C(=O)Nc3cccnc32)CC1
activity change, negative = inhibition ([1]; at 17.2 µM (top of the series)): -3.75% and 6.17%
activity change, negative = inhibition ([1]; at 38 µM (top of the series)): 9.42%
Potency [2]: inactive
activity change, negative = inhibition ([3]; at 17.2 µM (top of the series)): -94.8% (active)

O=C1NCN(c2ccccc2)C12CCN(CCCC(c1ccc(F)cc1)c1ccc(F)cc1)CC2
activity change, negative = inhibition ([1]; at 17.2 µM (top of the series)): -2.84%
activity change, negative = inhibition ([1]; at 38 µM (top of the series)): 1.17%
Potency [2]: 12.6 µM (active)

C[n+]1cc2c3c(ccc2c2ccc4cc5c(cc4c21)OCO5)OCO3
activity change, negative = inhibition ([1]; at 17.2 µM (top of the series)): -119% (active)
activity change, negative = inhibition ([1]; at 38 µM (top of the series)): -111% (active)
Potency [2]: 3.98 µM (active) and 10 µM (active)
activity change, negative = inhibition ([3]; at 38 µM (top of the series)): -48.1% (active)

NC(N)=NC(=O)Cc1c(Cl)cccc1Cl
activity change, negative = inhibition ([1]; at 17.2 µM (top of the series)): 3.24%
activity change, negative = inhibition ([1]; at 38 µM (top of the series)): 6.16%
Potency [2]: inactive
activity change, negative = inhibition ([3]; at 17.2 µM (top of the series)): 3.14%
activity change, negative = inhibition ([3]; at 38 µM (top of the series)): 2.06%

CN(C)CC/C=C1\c2ccccc2COc2ccccc21
activity change, negative = inhibition ([1]; at 17.2 µM (top of the series)): 22.2%
activity change, negative = inhibition ([1]; at 38 µM (top of the series)): 23.8%
Potency [2]: 12.6 µM (active) and 5.01 µM (active) and 15.8 µM (active)
